Bioassay records from PubChem BioAssay.
Only a selection was taken, and hits are over-represented in it overall.
LmPK inh = qHTS Assay for Inhibitors of Leishmania Mexicana Pyruvate Kinase (LmPK) | AID 1721, 2009 | Potency, µM (titrated, usually from 57.5 µM), inactives show top-dose activity change, negative = inhibition, usual class: inhibitors | 290,000 tested, 0.37% active | Q27686 | purified LmPK, Kinase-Glo ATP luminescence, 1 h; also: potency is read from the fitted curve at half-maximal effect; % is scaled to controls: 0 for no effect and ±100 for the full control effect
Target sequence (Q27686 whole entry, looked up): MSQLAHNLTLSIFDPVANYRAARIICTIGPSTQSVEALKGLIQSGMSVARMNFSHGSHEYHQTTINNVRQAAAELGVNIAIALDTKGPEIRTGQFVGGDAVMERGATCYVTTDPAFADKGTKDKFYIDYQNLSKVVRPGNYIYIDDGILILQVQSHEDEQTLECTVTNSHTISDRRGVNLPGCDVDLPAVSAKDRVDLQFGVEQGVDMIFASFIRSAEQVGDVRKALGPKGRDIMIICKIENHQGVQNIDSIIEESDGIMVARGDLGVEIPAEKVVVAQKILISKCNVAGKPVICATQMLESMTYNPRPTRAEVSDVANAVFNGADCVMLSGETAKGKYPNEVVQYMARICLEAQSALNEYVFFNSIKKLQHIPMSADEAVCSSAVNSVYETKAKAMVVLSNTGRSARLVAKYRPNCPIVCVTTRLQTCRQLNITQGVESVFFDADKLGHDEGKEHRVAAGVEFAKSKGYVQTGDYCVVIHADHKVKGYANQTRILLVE
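qHTS format; LmPK 0.1 nM; substrates PEP 0.5 mM and ADP 0.1 mM. One-hour room-temperature incubation, then coupled luciferase luminescence; 0.5 nM enzyme wells mark activation.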
Shiga toxin inh = A qHTS for Small Molecule Inhibitors of Shiga Toxin; Vero cells, Shiga toxin protein synthesis inhibition reporter; inhibition, % at 38.7 µM; 290,000 tested, 9.2% active; in the data active = inhibition mostly above about 28%, no sharp cut-off; inactive = mostly below about 43%; also: 0% is about no effect
Cycloheximide cs = Cycloheximide Counterscreen for Small Molecule Inhibitors of Shiga Toxin; cell reporter, cycloheximide protein synthesis inhibition counterscreen; max response, %; 300,000 tested, 12% active; in the data active = max response mostly above about 13%, no sharp cut-off; inactive = mostly below about 14%; also: read at 38.3 µM for the half of the compounds with a filed dose; 0% is about no effect
RE007 growth inh = qHTS Assay for Inhibitors of the HIV-1 protein Vpr. AID 651644, 2012. Potency, µM (doses to about 92.2 µM), without a hit: top-dose activity change, negative = less growth, usual class: inhibitors. 360,000 tested, 0.21% active. S. pombe RE007 Vpr strain, BacTiter-Glo ATP luminescence, 24 h; active = well fitted falling curve with a large enough effect; inconclusive = small, poorly fitted or top-dose-only effect; inactive = no such curve, though single readings can be large or run the other way; also: potency is read from the fitted curve at half-maximal effect; % is scaled to controls: 0 for no effect and ±100 for the full control effect; nearly all actives have a fitted effect of over 50% in size
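Fission yeast RE007 carrying one integrated HIV-1 vpr copy, seeded at OD 0.01 in PMG+AL medium with 23 nL pinned compound. Grown 24 h at 30 degrees; viability read by BacTiter-Glo luminescence after 5 min.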
Giardia FBPA inh = qHTS Assay for Inhibitors of Fructose-1,6-bisphosphate Aldolase from Giardia Lamblia; A8B2U2; purified Giardia FBPA; Potency, µM (doses to about 59.6 µM), inactives show at the highest dose activity, negative = inhibition, actives largely listed as inhibitors; 290,000 tested, 0.71% active; AID 2451, 2010; also: potency is read from the fitted curve at half-maximal effect; % is scaled to controls: 0 for no effect and ±100 for the full control effect; nearly all actives have a fitted effect of over 55% in size
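Giardia FBPA (40 nM reagent) was preincubated 10 min at RT with compound (up to 57.5 uM final), then substrate plus GAPDH/TPI/NAD/arsenate coupling system with diaphorase/resazurin was added; resorufin fluorescence (525/598 nm) was read after 20 min.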
TbPYK inhibitor = qHTS of Trypanosoma Brucei Inhibitors. TbPYK enzyme, Kinase-Glo Plus ATP luminescence, 45 min. Potency, µM (series often up to 76.8 µM), without a hit: top-dose activity, negative = inhibition, actives largely listed as inhibitors. 410,000 tested, 0.12% active. AID 624173, 2012; also: potency is read from the fitted curve at half-maximal effect; % is scaled to controls: 0 for no effect and ±100 for the full control effect; nearly all actives have a fitted effect of over 50% in size
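Assay buffer: 50 mM TEA pH 7.2, 100 mM KCl, 10 mM MgCl2, 0.05% BSA, 0.01% Tween-20. Pyruvate kinase from T. brucei plus substrate met compound, then ADP (130 uM final). Luminescence was read post 45 min RT.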
Starred values were filed as active, the others as inactive. Unless noted, calls follow the shape of the dose curve; as a rule, active = well fitted curve in the direction sought with a large enough effect; inconclusive = small, poorly fitted or top-dose-only effect, or another doubt; inactive = no such curve, though single readings can be large; an effect the other way counts as inactive or inconclusive.

COc1cc2c(c(OC)c1OC)-c1ccc(SC)c(=O)cc1C(NC=O)CC2 (configuration not stated) was read as RE007 growth inh -24% and TbPYK inhibitor 0%.
For Cc1nc2c(Cl)c(C)nn2c2c1CCC2 the results were LmPK inh -5%, Shiga toxin inh -11, Cycloheximide cs 11, RE007 growth inh 1%, Giardia FBPA inh 0% and TbPYK inhibitor 1%.
For CCn1c(=O)c2cc(C(=O)NCCCN3CCN(C)CC3)sc2c2ccccc21 the results were TbPYK inhibitor 6%.
Screening CCc1ccccc1NC1Nc2cc(C)nn2S1 (configuration not stated) returned LmPK inh 2%, Shiga toxin inh 14, Cycloheximide cs 15, RE007 growth inh 33%, Giardia FBPA inh -6% and TbPYK inhibitor -17%.
`OCC[C@@H]1C[C@@H](O)[C@H](O)[C@@]2(OCCc3ccccc32)O1` gave LmPK inh -2%, Shiga toxin inh -2, Cycloheximide cs 1, RE007 growth inh 7%, Giardia FBPA inh 28% and TbPYK inhibitor -8%.
`COc1n[nH]c(C(=O)Nc2nc3ccccc3s2)c1[N+](=O)[O-]` gave LmPK inh -17%, Shiga toxin inh 75*, Cycloheximide cs 33*, RE007 growth inh -15%, Giardia FBPA inh inconclusive and TbPYK inhibitor -7%.
For CCn1ncc(C2=NOC(C(=O)Nc3cccnc3)C2)c1C (configuration not stated) the results were LmPK inh 2%, Shiga toxin inh 13, Cycloheximide cs 19*, RE007 growth inh 0%, Giardia FBPA inh -1% and TbPYK inhibitor 4%.
`O=C(CSC1=NCCS1)N1CCc2ccccc21` gave LmPK inh -12%, Shiga toxin inh 178*, Cycloheximide cs 41*, RE007 growth inh -4%, Giardia FBPA inh 1% and TbPYK inhibitor -5%.
Cc1ccc(-n2[nH]c(C)c(C=Nc3ccc(Br)cn3)c2=O)cc1 was read as LmPK inh -19%, Shiga toxin inh 3, Cycloheximide cs 1, RE007 growth inh -20%, Giardia FBPA inh -2% and TbPYK inhibitor -1%.
Screening Cc1cc(C)c2c(=O)n(CC(=O)Nc3ccc(Br)c(C)c3)sc2n1 returned LmPK inh -22%, Shiga toxin inh 19, Cycloheximide cs -2, RE007 growth inh inconclusive, Giardia FBPA inh -19% and TbPYK inhibitor 8.9µM*.
Screening C[C@@H]1CN([C@@H](C)CO)C(=O)CCCn2cc(nn2)CO[C@H]1CN(C)S(=O)(=O)c1ccc(Cl)cc1 returned RE007 growth inh 12% and TbPYK inhibitor -3%.
O=C(NC1CCOC1)c1cc(COc2cccc(C(F)(F)F)c2)on1 (configuration not stated) was read as LmPK inh 0%, Shiga toxin inh 66*, Cycloheximide cs 41*, RE007 growth inh -6% and TbPYK inhibitor 9%.
For C[C@@H]1CN(Cc2nc(-c3cccs3)no2)C[C@H](C)O1 the results were LmPK inh -11%, Shiga toxin inh 21, Cycloheximide cs 5, RE007 growth inh -4%, Giardia FBPA inh 6% and TbPYK inhibitor 7%.
Screening Cc1ccc(NC(=O)CSc2nccn2C2CCCC2)cc1 returned TbPYK inhibitor 1%.
`COc1cccc(NC(=O)c2ccc3c(c2)OCO3)c1` gave LmPK inh -29%, Shiga toxin inh 63*, Cycloheximide cs 32*, RE007 growth inh inconclusive, Giardia FBPA inh 4% and TbPYK inhibitor -28%.
`CN(C(=O)c1cc2c(=O)oc3ccccc3c2s1)c1ccc(F)cc1` gave TbPYK inhibitor -1%.
Screening Cc1ccc(-c2ccc(/C=N/c3ncn[nH]3)o2)cc1Cl returned LmPK inh 5%, Shiga toxin inh 26, Cycloheximide cs 17*, RE007 growth inh -5%, Giardia FBPA inh -10% and TbPYK inhibitor -2%.
